Test results: ChEMBL document CHEMBL3988442, “University of Dundee, Small-Polar-MMV Screening Library” (2021)
For some assays here: Results with a measured potency or affinity are listed apart.

What was measured:
Parameters in all cases: scale not given: direction of the effect not stated beside the values
[1] = target: Protein translocase subunit SecA (Escherichia coli (strain K12)) (UniProt P10408); assay: Assay to Identify E. coli SecA ATPase Inhibitors; format: functional; conditions: 30 µM
Protein translocase subunit SecA (Escherichia coli (strain K12)), sequence (P10408 whole entry): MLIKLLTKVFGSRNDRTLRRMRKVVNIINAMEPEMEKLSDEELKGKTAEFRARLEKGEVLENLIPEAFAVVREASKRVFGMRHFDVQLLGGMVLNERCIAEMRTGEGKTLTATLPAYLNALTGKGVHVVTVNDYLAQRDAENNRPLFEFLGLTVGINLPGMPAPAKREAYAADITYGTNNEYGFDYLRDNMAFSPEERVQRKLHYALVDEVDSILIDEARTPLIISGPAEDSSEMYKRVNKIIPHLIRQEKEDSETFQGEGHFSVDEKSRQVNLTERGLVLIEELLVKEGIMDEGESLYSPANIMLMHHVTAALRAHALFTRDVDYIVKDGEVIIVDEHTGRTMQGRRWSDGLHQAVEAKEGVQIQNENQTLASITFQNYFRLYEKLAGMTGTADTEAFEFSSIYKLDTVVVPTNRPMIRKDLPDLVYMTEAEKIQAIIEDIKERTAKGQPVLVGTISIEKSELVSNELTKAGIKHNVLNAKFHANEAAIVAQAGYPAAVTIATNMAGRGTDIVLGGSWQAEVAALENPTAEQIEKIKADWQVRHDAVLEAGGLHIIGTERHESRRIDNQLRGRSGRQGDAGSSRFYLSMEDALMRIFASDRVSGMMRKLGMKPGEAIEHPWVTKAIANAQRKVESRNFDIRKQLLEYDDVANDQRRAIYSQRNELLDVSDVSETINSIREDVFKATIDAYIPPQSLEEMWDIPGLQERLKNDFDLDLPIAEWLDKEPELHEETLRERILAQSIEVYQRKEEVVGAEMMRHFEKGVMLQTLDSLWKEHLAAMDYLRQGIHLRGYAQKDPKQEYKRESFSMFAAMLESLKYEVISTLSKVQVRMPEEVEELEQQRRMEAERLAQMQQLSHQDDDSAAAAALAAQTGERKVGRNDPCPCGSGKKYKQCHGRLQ

[2] = target: T1, Ubiquitin-activating enzyme e1, putative (Leishmania donovani (strain BPK282A1)) (UniProt E9BSI1); assay: Leishmania donovani Ubiquitin Activating Enzyme (LdE1); format: functional; conditions: 30 µM
T1 sequence (whole entry): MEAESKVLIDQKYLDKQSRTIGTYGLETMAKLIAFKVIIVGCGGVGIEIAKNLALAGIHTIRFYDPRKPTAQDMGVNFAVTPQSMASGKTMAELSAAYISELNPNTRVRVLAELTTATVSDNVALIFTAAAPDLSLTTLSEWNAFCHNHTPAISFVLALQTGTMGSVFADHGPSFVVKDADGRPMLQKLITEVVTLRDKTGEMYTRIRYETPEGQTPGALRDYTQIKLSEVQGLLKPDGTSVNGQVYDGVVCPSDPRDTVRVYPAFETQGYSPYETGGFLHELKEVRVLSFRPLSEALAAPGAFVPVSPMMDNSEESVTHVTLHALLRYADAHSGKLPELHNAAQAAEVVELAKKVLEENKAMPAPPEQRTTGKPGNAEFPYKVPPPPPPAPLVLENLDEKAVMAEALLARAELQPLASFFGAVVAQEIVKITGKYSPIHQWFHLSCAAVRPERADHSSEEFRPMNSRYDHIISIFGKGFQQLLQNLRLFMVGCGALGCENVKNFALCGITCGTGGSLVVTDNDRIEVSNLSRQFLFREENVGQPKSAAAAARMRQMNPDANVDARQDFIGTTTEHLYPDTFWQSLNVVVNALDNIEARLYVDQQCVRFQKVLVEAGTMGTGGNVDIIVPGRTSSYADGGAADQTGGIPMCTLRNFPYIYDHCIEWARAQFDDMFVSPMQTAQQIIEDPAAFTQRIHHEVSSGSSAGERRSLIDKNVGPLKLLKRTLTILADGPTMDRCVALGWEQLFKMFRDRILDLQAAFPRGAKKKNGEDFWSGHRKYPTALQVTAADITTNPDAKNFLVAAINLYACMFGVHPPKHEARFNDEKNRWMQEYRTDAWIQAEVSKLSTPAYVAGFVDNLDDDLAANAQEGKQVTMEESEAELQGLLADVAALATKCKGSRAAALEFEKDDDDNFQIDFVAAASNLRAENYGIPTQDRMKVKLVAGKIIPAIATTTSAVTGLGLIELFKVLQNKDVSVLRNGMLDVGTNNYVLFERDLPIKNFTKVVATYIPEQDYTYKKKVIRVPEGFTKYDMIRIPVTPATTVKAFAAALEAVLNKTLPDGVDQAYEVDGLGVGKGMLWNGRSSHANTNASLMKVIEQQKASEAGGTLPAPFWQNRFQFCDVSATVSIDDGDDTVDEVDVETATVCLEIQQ

[3] = target: AMP-activated protein kinase, AMPK (Homo sapiens) (UniProt P54646+O43741+P54619+Q9UGJ0+Q9Y478+Q13131+Q9UGI9); assay: AMP-dependent Kinase enzyme assay. An in vitro enzyme assay that detects ADP turnover that is directly proportional to AMPK activity. This uses naive AMPK that is activated during the assay with MK-8722; format: functional; conditions: 30 µM
[4] = target: Sialic acid-binding Ig-like lectin 9 (Homo sapiens) (UniProt Q9Y336); assay: Hs-Siglec9 ALPHAscreen SOP 20170721; conditions: 10 µM
Sialic acid-binding Ig-like lectin 9 (Homo sapiens), sequence (Q9Y336 whole entry): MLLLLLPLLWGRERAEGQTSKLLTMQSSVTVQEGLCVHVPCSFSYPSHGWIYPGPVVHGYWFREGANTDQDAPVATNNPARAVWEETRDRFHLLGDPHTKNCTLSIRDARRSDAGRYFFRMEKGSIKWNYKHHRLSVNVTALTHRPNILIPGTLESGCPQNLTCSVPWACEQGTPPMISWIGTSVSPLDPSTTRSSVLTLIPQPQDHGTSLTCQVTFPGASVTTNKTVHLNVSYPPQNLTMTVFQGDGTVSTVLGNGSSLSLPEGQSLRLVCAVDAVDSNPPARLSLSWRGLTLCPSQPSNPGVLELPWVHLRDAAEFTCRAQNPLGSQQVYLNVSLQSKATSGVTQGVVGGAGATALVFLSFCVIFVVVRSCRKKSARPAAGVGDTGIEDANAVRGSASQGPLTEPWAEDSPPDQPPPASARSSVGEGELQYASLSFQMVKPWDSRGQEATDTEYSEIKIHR

Trypanosoma cruzi = assay: Trypanosoma cruzi phosphomannomutase and mannose-1-phosphate guanylyltransferase assay; format: functional; conditions: 10 µM
[5] = target: T2, Arginase-2, mitochondrial (Homo sapiens) (UniProt P78540); assay: in vitro enzyme assay to detect the production of urea directly proportional to the activity of Arginase II; format: functional; conditions: 33.3 µM; note: in the data most compounds retested in dose-response had high values
T2 sequence (whole entry): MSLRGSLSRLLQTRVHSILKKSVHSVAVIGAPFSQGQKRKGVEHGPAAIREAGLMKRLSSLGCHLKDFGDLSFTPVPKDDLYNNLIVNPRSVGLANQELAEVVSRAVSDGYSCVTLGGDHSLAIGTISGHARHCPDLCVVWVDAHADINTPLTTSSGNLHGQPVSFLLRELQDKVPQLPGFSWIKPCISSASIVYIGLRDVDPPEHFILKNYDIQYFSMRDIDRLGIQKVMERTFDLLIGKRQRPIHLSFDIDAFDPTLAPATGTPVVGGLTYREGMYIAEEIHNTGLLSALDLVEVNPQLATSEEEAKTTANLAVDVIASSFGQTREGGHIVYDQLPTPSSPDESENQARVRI

[6] = target: T3, Proteasome subunit beta (Trypanosoma cruzi) (UniProt O96673); assay: Trypanosoma cruzi proteasome chymotrypsin-like activity (TcProtChymo) assay.; note: in the data most compounds retested in dose-response had high values; format: functional; conditions: 9.37 µM
T3 sequence (whole entry): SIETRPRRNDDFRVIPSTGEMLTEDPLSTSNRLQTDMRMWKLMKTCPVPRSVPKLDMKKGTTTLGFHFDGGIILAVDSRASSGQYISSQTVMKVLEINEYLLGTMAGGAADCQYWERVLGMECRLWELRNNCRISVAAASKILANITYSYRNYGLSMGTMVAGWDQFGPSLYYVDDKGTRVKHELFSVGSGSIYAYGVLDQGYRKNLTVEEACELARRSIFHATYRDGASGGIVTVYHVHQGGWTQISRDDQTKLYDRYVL

Homo sapiens = species: Homo sapiens; assay: To identify inhibition of the IFN signalling (Jak-Stat) pathway via expression of an eGFP reporter gene under the control of an IFN-stimulated response element (ISRE) containing MxA promoter.; format: functional; conditions: 30 µM
[7] = target: T4, Tyrosyl-tRNA synthetase, putative (Trypanosoma cruzi (strain CL Brener)) (UniProt Q4DSP6); assay: Trypanosoma cruzi tyrosyl tRNA synthetase (TcYRS) _High Tyrosine SOP; format: functional; conditions: 30 µM; note: in the data most compounds retested in dose-response had high values
T4 sequence (whole entry): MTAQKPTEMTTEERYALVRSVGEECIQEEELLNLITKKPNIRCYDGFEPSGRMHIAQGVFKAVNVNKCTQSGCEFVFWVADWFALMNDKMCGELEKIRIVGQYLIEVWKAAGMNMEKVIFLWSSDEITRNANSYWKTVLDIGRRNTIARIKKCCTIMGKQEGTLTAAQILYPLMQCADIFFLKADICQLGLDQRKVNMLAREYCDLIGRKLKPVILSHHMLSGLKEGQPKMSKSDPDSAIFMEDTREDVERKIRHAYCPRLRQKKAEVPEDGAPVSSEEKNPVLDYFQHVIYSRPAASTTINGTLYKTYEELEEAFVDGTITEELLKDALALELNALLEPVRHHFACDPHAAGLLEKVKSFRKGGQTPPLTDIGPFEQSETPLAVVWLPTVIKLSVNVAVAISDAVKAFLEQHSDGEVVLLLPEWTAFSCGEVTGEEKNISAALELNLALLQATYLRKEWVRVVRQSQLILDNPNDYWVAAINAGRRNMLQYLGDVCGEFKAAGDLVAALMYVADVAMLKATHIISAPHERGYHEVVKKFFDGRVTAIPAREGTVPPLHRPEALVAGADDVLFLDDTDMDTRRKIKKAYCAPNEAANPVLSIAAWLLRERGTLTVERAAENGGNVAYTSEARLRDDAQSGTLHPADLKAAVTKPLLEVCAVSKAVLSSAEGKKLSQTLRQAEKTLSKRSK

[8] = target: T4, Tyrosyl-tRNA synthetase, putative (Trypanosoma cruzi (strain CL Brener)); assay: Trypanosoma cruzi tyrosyl tRNA synthetase (TcYRS) SOP; format: functional; conditions: 30 µM
[9] = target: Chromo domain-containing protein 1 (Saccharomyces cerevisiae (strain ATCC 204508 / S288c) (Baker's yeast)) (UniProt P32657); assay: ScCHD-1 Enzyme Inhibition Assay; format: functional; conditions: 30 µM; note: in the data most compounds retested in dose-response had high values
Chromo domain-containing protein 1 (Saccharomyces cerevisiae (strain ATCC 204508 / S288c) (Baker's yeast)), sequence (P32657 whole entry, the tested form may be a part): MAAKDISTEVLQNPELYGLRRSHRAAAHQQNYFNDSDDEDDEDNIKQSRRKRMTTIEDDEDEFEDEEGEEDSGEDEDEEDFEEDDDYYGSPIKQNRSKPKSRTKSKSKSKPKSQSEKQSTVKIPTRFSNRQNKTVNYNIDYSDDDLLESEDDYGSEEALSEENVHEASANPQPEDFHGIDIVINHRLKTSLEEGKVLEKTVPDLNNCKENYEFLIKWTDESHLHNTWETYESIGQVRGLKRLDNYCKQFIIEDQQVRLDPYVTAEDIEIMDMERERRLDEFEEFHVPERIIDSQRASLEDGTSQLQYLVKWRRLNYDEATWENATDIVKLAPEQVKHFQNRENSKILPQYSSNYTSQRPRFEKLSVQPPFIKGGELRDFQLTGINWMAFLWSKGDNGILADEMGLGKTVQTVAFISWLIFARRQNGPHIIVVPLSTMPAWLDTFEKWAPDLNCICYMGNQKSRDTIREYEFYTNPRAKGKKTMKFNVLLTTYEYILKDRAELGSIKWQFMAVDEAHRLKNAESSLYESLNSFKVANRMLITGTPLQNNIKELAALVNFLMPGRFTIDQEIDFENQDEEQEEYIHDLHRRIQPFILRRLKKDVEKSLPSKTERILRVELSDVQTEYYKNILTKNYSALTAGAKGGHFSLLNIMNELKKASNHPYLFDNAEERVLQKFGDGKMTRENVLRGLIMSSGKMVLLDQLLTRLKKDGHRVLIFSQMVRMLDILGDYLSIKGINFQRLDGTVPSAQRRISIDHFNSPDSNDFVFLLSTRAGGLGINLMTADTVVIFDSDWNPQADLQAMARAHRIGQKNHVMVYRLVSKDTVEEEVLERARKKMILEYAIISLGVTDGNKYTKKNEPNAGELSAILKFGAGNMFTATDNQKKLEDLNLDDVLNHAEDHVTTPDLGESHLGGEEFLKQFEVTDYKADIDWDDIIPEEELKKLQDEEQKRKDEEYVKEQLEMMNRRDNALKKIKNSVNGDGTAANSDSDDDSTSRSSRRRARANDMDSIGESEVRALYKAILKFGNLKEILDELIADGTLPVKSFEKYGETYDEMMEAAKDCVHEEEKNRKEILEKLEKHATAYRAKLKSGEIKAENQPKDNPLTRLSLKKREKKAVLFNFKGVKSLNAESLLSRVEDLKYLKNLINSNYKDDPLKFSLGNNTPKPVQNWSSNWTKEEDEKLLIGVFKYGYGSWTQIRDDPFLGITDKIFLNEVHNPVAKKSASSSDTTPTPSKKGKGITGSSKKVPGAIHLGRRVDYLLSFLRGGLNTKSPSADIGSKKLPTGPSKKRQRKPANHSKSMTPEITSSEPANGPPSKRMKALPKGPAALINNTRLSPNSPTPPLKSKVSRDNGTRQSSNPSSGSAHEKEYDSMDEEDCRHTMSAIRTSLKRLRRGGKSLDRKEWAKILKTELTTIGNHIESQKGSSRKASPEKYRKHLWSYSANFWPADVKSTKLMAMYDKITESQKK

SMILES	Percent Effect [1]	Percent Effect [2]	Percent Effect [3]	Percent Effect [4]	Percent Effect (Trypanosoma cruzi)	Percent Effect [5]	Percent Effect [6]	Percent Effect (Homo sapiens)	Percent Effect [7]	Percent Effect [8]	Percent Effect [9]
Cc1cc(C[S+]([O-])CC(=O)NCc2cccs2)no1 (configuration not stated)	-6.18%	10.4%	3.08%	10.1%	1.87%	-6.05%	1.01%	5.94%	8.74%	19.5%	-5.87%
CN(Cc1cscn1)C1CCCN(Cc2noc(C3CC3)n2)C1 (configuration not stated)	-0.734%	23.7%	-5.57%	-10.6%	2.33%	0.36%	12.9%	0.628%	7.39%	28.4%	-12.5%
O=C(c1cccc2cccnc12)N1CCCN(c2cccnn2)CC1	-6.9%	10.4%	-4.23%	1.47%	6.37%	1.9%	10.8%	0.652%	2.86%	11.8%	-27.3%
O=C1CC[C@H]2[C@H](CCN2C(=O)C2CCOCC2)N1Cc1ccncc1	-2.75%	22.7%	-7.93%	0.426%	2.95%	-3.35%	17.7%	-2.05%	6.35%	15.4%	-9.4%
COCCO[C@@H]1CCN(C(=O)c2ccc(C)o2)[C@@H]1Cc1cnn(C)c1	-5.35%	-2.7%	-1.64%	-4.98%	-2.54%	-2.08%	7.69%	-13%	0.99%	-1.22%	4.49%
CC(=O)Nc1nc(C2CCN(C(=O)c3cccnc3)CC2)cs1	-6.73%	21.3%	0.538%	3.28%	2.36%	-2.56%	12.1%	5.76%	5.32%	19.2%	-2.51%
CN1CCN(Cc2cscn2)CC(C(=O)N(C)C)C1 (configuration not stated)	-6.29%	18.7%	-6.4%	-0.543%	5.91%	-3.03%	3.44%	5.65%	8.51%	14.1%	-4.45%
O=C(NCCN1CCOCC1)c1ccc(-n2ccc3ccccc32)s1	-2.64%	10.4%	4.76%	-1.07%	1.08%	-3.23%	8.01%	28.5%	3.17%	11.5%	-7.3%
Cc1ccc(S(=O)(=O)N2C[C@H]3C[C@H](NC(=O)c4ccn(C)n4)[C@H]3C2)cc1	-7.65%	17.6%	-0.91%	4.49%	-0.395%	-3.48%	9.36%	16.8%	2.15%	9.09%	-25.8%
NCCn1nc(C2CCN(C(=O)CC3CCCCC3)C2)c2nccnc21 (configuration not stated)	-2.44%	-10.7%	3.88%	8.44%	1.57%	-3.5%	-10.5%	11.9%	-8.51%	8.97%	-1.74%
COCCn1ccc(NC(=O)Nc2cccnc2)n1	-2.55%	0%	3.19%	3.76%	2.82%	-7.1%	15.6%	21.2%	3.19%	7.79%	-6.3%
CSCCC(=O)N1CCCC1c1ccsc1 (configuration not stated)	0.213%	9.72%	0.426%	-10.9%	-4.76%	-1.32%	18.8%	30.2%	4.21%	0%	103%
NC(=O)Cc1ccc(NC(=O)C2CCOCC2)cc1	-3.03%	10.8%	-5.71%	-1.1%	-7.52%	2.03%	11.5%	19.3%	5.94%	15.8%	-1.7%
O=C(NCC1CC1)C1CN(C(=O)c2cccc(Cl)c2)CC12CCOCC2 (configuration not stated)	1.58%	10.4%	52.3%	-13.8%	-9.37%	5.81%	16.4%	12.4%	2.12%	-8.97%	-9.61%
Cc1ccc(-c2cc(CNC(=O)N3CCC(CO)CC3)on2)cc1	-2.94%	21.6%	1.9%	-3.05%	-4.74%	-0.185%	14.9%	14%	6.93%	13.4%	-4.09%
COc1ccc(NC(=O)C2CCOC2)c(N2CCN(C(C)=O)CC2)n1 (configuration not stated)	-2.36%	2.7%	-66.2%	2.08%	-0.391%	2.5%	19.7%	2.27%	8.91%	11%	-5.79%
CCn1c(C(=O)N2CCN(C(=O)NC(C)C)CC2)cc2ccccc21	-9.42%	2.6%	5.86%	-4.68%	-3.37%	0.356%	6.93%	14.7%	0%	0%	-7.12%
O=C(NCCOc1ncc(Cl)cc1Cl)c1ccncc1	-9.07%	0%	3.95%	4.2%	-5.27%	-1.67%	9.72%	14.8%	7.92%	8.54%	-3.07%
Cc1nnc2n1CCN(C(=O)c1cn(-c3ccccc3Cl)nn1)C2	-5.44%	8.22%	-1.29%	1.29%	0.992%	-2.79%	6.25%	0.99%	7.29%	16.1%	-2.71%
COCCC(=O)N1CCC2(COCc3cnc(N4CCOCC4)nc32)C1 (configuration not stated)	-4.87%	10.7%	18.4%	-1.98%	-5.51%	2.1%	8.02%	11.9%	0%	6.41%	-0.906%
Cc1ccoc1-c1nnc(CNCC2CCCN2c2cccnn2)o1 (configuration not stated)	-6.58%	0%	-0.825%	2.96%	1.98%	-0.798%	9.33%	6.87%	9.38%	13.6%	1.55%
Cc1ccc(NC2CCN(C(=O)c3cccn3C)CC2)nn1	-10.3%	7.79%	-16.9%	19.7%	11.2%	2.85%	18.4%	26.6%	10.7%	24.4%	-12.9%
